The results in this text go back to PubChem BioAssay (EPA / NIEHS).

The source made the active and inactive calls. Rule for the calls: active = hit-call score of the fitted dose curve at least 0.9, where 1 is the maximum; inactive = score below 0.9.

Estrogen receptor (Homo sapiens), sequence (P03372 whole entry, looked up): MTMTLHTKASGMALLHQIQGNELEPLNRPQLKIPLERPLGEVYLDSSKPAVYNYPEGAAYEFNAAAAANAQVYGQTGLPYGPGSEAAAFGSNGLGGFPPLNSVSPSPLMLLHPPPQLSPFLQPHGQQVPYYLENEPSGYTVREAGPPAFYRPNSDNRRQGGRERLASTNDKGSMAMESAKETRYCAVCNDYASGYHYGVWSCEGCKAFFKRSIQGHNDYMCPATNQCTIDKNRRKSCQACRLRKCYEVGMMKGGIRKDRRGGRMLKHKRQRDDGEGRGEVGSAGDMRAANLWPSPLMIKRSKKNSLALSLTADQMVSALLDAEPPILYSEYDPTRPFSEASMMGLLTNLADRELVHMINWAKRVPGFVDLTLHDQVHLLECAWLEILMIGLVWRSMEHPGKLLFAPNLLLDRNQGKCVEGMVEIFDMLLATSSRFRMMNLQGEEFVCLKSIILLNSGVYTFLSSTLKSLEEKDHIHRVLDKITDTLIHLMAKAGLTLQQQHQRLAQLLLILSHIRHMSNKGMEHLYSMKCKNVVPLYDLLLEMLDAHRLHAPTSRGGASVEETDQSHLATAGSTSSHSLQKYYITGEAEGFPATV

This experiment concerns the target Estrogen receptor (Homo sapiens) (UniProt P03372). Put plainly: CCTE_Deisenroth_AIME_384WELL_LUC_Shift: CCTE's 384-well Estrogen Receptor Transactivation Assay with AIME metabolic competence data shift (ERTA luciferase; difference in metabolism positive and negative), Deisenroth Lab (AID 2284041).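 Note: shift is response with S9 minus without S9 so positive means metabolism raised ER signal.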 The method, then:
CCTE_Deisenroth_AIME_384WELL (AIME metabolism assay) is a cell-based, single-readout assay that uses VM7Luc4E2, a human mammary gland/breast cell line, with measurements taken at 24 hour after chemical dosing in a 384-well plate.CCTE_Deisenroth_AIME_384WELL_LUC_Shift is one of two analysis components calculated from the CCTE_Deisenroth_AIME_384WELL assay. […] AIME is optimized to impart phase I hepatic metabolism using phenobarbital/beta-naphthoflavone induced hepatic S9 from male Sprague Dawley rats. Parent chemicals are incubated for 2 hours in the AIME assay prior to transfer to the VM7Luc ERTA assay plate. […] The metabolic curve shift response is defined as the pairwise difference between the positive (AEID 2488) and negative (AEID 2490) normalized response values at each concentration for a given chemical across replicate experiments. The pairwise differences form the basis for a concentration-response curve. Standard curve fit analysis identfiied chemicals where the calculated shift was greater than the shift-derived baseline cutoff. A positive hit designation in this endpoint indicates a significant shift trend in the positive direction for bioactivation.
The AIME procedure consists of a preparative "pre-stamping" step using a barium chloride/poly-L-lysine (PLL) solution followed by "stamping" the lid in alginate-hepatic S9 (metabolism positive) or alginate-water (metabolism negative) to form microspheres. Once stamping is completed, the AIME lids are placed in duplicate microplates (metabolism positive or negative) containing chemical solutions and incubated for two hours to facilitate metabolic reactions. The conditioned medium, containing parent chemical or metabolites, is then transferred to the cell-based VM7Luc Estrogen Receptor Transactivation Assay (ERTA) for 24 hours. A typical experimental design tests a 10-point concentration series (0.002 - 200 uM) for 8 compounds (96-well format)1 or 32 compounds (384-well format)2 in single technical replicate. AIME assay controls include trans-stilbene (bioactivated control) and ethylparaben (bioinactivated control). ERTA assay plate controls include 17-beta estradiol (positive control) and DMSO (solvent control). Experiments typically comprise a minimum of four experimental replicates (n=4).
`O=C(Nc1ccccc1-c1ccc(Cl)cc1)c1cccnc1Cl`: the result was inactive.

As for `CCCCOCN(C(=O)CCl)c1c(CC)cccc1CC`, the outcome was inactive.

`CC1(C)CON(Cc2ccccc2Cl)C1=O`: the AC50 is 37.7 µM (active).

With `CNC(=O)N(C)c1nnc(C(C)(C)C)s1`, the result was inactive.

On to `CCCC(=NOCC)C1=C(O)CC(CC(C)SCC)CC1=O` (centres undefined), for which the outcome was inactive.

For `C=C(C)CN(CC)c1c([N+](=O)[O-])cc(C(F)(F)F)cc1[N+](=O)[O-]`, the result was inactive.

As for `CC1(C)C(C=C(Cl)Cl)C1C(=O)OC(C#N)c1cccc(Oc2ccccc2)c1` (centres undefined), the outcome was inactive.

As to `Nc1c(Cl)c(Cl)nc(C(=O)O)c1Cl`, the AC50 is 5.4 µM (active).

Consider `CCCCC(C#N)(Cn1cncn1)c1ccc(Cl)cc1` (centres undefined), for which the outcome was inactive.

For `COC(=O)NS(=O)(=O)c1ccc(N)cc1`, the result was inactive.

As to `CCOP(=O)(OCC)Oc1nc(Cl)c(Cl)cc1Cl`, the result was inactive.

Consider `CCOc1nc(F)cc2nc(S(=O)(=O)Nc3c(Cl)cccc3Cl)nn12`, for which the result was inactive.

As to `CCOP(=S)(OCC)Oc1nc(Cl)n(C(C)C)n1`, the result was inactive.

Consider `COP(=S)(OC)Oc1ccc([N+](=O)[O-])c(C)c1`, for which the outcome was inactive.

As for `CC(C)N1C(=O)N(c2ccccc2)CSC1=NC(C)(C)C`, the result was inactive.

With `CO/N=C(/C1=NOCCO1)c1ccccc1Oc1ncnc(Oc2ccccc2Cl)c1F`, the result was inactive.

With `COP(=S)(OC)SCn1nnc2ccccc2c1=O`, the result was inactive.

Consider `CCOc1nc(C(Cl)(Cl)Cl)ns1`, for which the outcome was inactive.

As for `CN=C=S`, the result was inactive.

For the compound `Clc1cccc(C(Cl)(Cl)Cl)n1`, the outcome was inactive.

For `CCCCC(O)(Cn1cncn1)c1ccc(Cl)cc1Cl` (centres undefined), the result was inactive.

For the compound `Cc1cc(C)nc(Nc2ccccc2)n1`, the outcome was inactive.

`O=c1n(Cl)c(=O)n(Cl)c(=O)n1Cl`: the outcome was inactive.

For `CS(=O)(=O)c1cc(C(F)(F)F)ccc1C(=O)c1cnoc1C1CC1`, the result was inactive.

For the compound `Cc1ccc(N=CN(C)C=Nc2ccc(C)cc2C)c(C)c1`, the result was inactive.

As to `CCSC(=O)N1CCCCCC1`, the outcome was inactive.

As to `COc1ccc(-c2ccccc2)cc1NNC(=O)OC(C)C`, the outcome was inactive.

With `CCC(C)n1c(=O)[nH]c(C)c(Br)c1=O` (centres undefined), the result was inactive.

Regarding `COCc1cnc(C2=NC(C)(C(C)C)C(=O)N2)c(C(=O)O)c1` (centres undefined), the result was inactive.

For the compound `COc1cc(OC)nc(NC(=O)NS(=O)(=O)c2ncccc2OCC(F)(F)F)n1`, the outcome was inactive.

Consider `Nc1cnn(-c2ccccc2)c(=O)c1Cl`, for which the result was inactive.

Turning to `COCC(C)N(C(=O)CCl)c1c(C)csc1C` (centres undefined), the outcome was inactive.

Take `N#Cc1c(Cl)cccc1Cl`: the outcome was inactive.

As for `CC(C)Oc1cccc(NC(=O)c2ccccc2C(F)(F)F)c1`, the result was inactive.

For `CCOC(=O)C(C)OC(=O)c1cc(Oc2ccc(C(F)(F)F)cc2Cl)ccc1[N+](=O)[O-]` (centres undefined), the result was inactive.

Regarding `CC(C)N1C(=O)c2ccccc2NS1(=O)=O`, the outcome was inactive.

In the case of `COC(=O)NC(=S)Nc1ccccc1NC(=S)NC(=O)OC`, the result was inactive.

As for `CC(C)Nc1nc(Cl)nc(NC(C)C)n1`, the result was inactive.

Turning to `COC(=O)N(C(=O)N1CO[C@@]2(C(=O)OC)Cc3cc(Cl)ccc3C2=N1)c1ccc(OC(F)(F)F)cc1`, the result was inactive.
